Several values for one entry are separate records, joined by “and”; a condition that tells them apart may be missing. Equal values may be shown once. Results filed as inconclusive are left out. Activity calls are given as the source filed them. Calls follow the shape of the dose curve; as a rule, active = well fitted curve in the direction sought with a large enough effect; inconclusive = small, poorly fitted or top-dose-only effect, or another doubt; inactive = no such curve, though single readings can be large; an effect the other way counts as inactive or inconclusive.
test system: WaGa; test: qHTS assay to identify novel small-molecules to repurpose for Merkel cell carcinoma treatment (AID 1296009); conditions: MCC and control cell lines, CellTiter-Glo viability, 72 h; series mostly up to 46 µM; activity change, negative = cytotoxicity: at the top concentration; also: nearly all actives have a fitted effect of over 60% in size
How it was run: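 72 hr, 37 degree celsius; NPC 8-pt / MIPE 11-pt dose response; compound pinned in DMSO; CellTiter-Glo, 10 min RT, luminescence; normalized to no-cell and DMSO controls.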
% is scaled to controls: 0 for no effect and ±100 for the full control effect; potency is read from the fitted curve at half-maximal effect.

Compound	Potency	activity change, negative = cytotoxicity
O=C(O)c1cc(-c2ccccc2)nc2ccccc12	inactive	–
OC[C@@H](O)[C@H](O)[C@H](O)[C@@H](O)CO	inactive	–
O=C(NC1CCOCC1)c1ccc(-c2cc(-c3cn[nH]c3-c3ccccn3)ccn2)cc1	–	-3.08% (inactive)
CCN1CCC[C@H]1CNC(=O)c1cc(S(N)(=O)=O)ccc1OC	–	11.1% (inactive)
COc1ccc(C2CC(c3ccccc3)=NN2c2ccc(S(N)(=O)=O)cc2)cc1 (centres undefined)	–	-0.389% (inactive)
Clc1ccc(Cn2c(CN3CCCC3)nc3ccccc32)cc1	–	-20.2% (inactive)
O=C(O)Cc1cccc2ccccc12	inactive	–
C[C@@H](O)[C@H]1C(=O)N2C(C(=O)O)=C(S[C@@H]3CN[C@H](C(=O)N(C)C)C3)[C@H](C)[C@H]12	inactive	–
CC(=O)Oc1cc2c(s1)CCN(C(C(=O)C1CC1)c1ccccc1F)C2 (centres undefined)	10.5 µM (active)	–
CC(=O)CCCCn1c(=O)c2c(ncn2C)n(C)c1=O	–	13.9% (inactive)
O=C(CCN1CCN(C(=O)OCc2cc(Cl)cc(Cl)c2)CC1)c1ccc2[nH]c(=O)oc2c1	–	-8.73% (inactive)
COc1ncc(-c2ccc3nccc(-c4ccnnc4)c3c2)cc1NS(=O)(=O)c1ccc(F)cc1F	0.526 µM (active)	–
O=C(O)CCc1nc(-c2ccccc2)c(-c2ccccc2)o1	–	-19.1% (inactive)
CNC(=O)c1ccc2cc(C3(O)CCn4cncc43)ccc2c1 (centres undefined)	–	2.22% (inactive)
COc1ccccc1N1CCN(CCCNc2cc(=O)n(C)c(=O)n2C)CC1	–	6.36% (inactive)
CC(C)C(=O)Oc1ccc(CO)cc1[C@H](CCN(C(C)C)C(C)C)c1ccccc1	–	-11.6% (inactive)

Compound	Potency	activity change, negative = cytotoxicity
Cc1cnc(C(=O)O)c[n+]1[O-]	–	-6.14% (inactive)
CC[C@]1(O)C[C@@H]2CN(CCc3c([nH]c4ccccc34)[C@@](C(=O)OC)(c3cc4c(cc3OC)N(C)[C@H]3[C@@](O)(C(=O)OC)[C@H](OC(C)=O)[C@]5(CC)C=CCN6CC[C@]43[C@@H]65)C2)C1	26.6 nM (active) and 75 nM (active)	–
COc1ccc2cc(-c3nc(-c4ccc(S(C)=O)cc4)[nH]c3-c3ccncc3)ccc2c1 (centres undefined)	–	-23.3% (inactive)
CCN(CC)CCNC(=O)c1ccc(N)cc1	–	5.14% (inactive)
CC(C)(C)c1cc(C(=O)O)c(NC(=O)Nc2ccc3[nH]ncc3c2)s1	–	-9.65% (inactive)
COc1ccc2c(Oc3ccc(NC(=O)c4c(C)n(CC(C)(C)O)n(-c5ccccc5)c4=O)nc3)ccnc2c1	–	2.42% (inactive)
O=C(O)c1ccccc1C(=O)Nc1ccc(-c2ccccc2)cc1	–	-3.09% (inactive)
CN(C)CCC(c1ccccc1)c1ccccn1 (centres undefined)	–	5.5% (inactive)
COC(=O)[C@@H]1[C@H]2C[C@H]3c4[nH]c5ccccc5c4CCN3C[C@@H]2CC[C@@H]1O	–	-0.685% (inactive)
O=C(Nc1ccccc1-c1cn2c(CN3CCNCC3)csc2n1)c1cnc2ccccc2n1	–	-15.7% (inactive)
Cc1ccccc1C(C(=O)NC1CCCCC1)N(C(=O)Cn1ccnc1C)c1cccc(F)c1 (centres undefined)	–	-0.602% (inactive)
Cc1c(NC(=O)c2ccc(C(C)(C)C)cc2)cccc1-c1cn(C)c(=O)c(Nc2ccc(C(=O)N3CCOCC3)cc2)n1	–	-12% (inactive)
CCOC(=O)C1=C(N)Oc2ccc(Br)cc2C1C(C#N)C(=O)OCC (centres undefined)	–	-17.6% (inactive)
Cc1ccc(Nc2cc(-c3cccc(N4C(=O)c5ccccc5C4=O)c3)ncn2)cc1NS(C)(=O)=O	–	-5.59% (inactive)
CCCNC(=O)NS(=O)(=O)c1ccc(Cl)cc1	–	11.2% (inactive)
COc1cc2ncnc(-n3nc(-c4ccccn4)nc3N)c2cc1OC	–	-3.79% (inactive)

test system: C33A; test: Primary qHTS to identify gynecologic anti-cancer compounds using libraries of approved drugs and bioactive compounds (AID 1345084); conditions: Gynecologic cancer cell panel viability, ATPlite luminescence, 48 h; series mostly up to 57.5 µM; activity change, negative = cytotoxicity: at the top concentration; also: nearly all actives have a fitted effect of over 55% in size
How it was run: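 Cells, 1,000 per well, were allowed to settle for 16 h at 37 C before compound addition. Five concentrations were tested for 48 h, and viability was read by ATPlite luminescence after 15 min at room temperature.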

Compound	Potency	activity change, negative = cytotoxicity
O=C(O)c1cc(-c2ccccc2)nc2ccccc12	inactive	–
OC[C@@H](O)[C@H](O)[C@H](O)[C@@H](O)CO	inactive	–
O=C(NC1CCOCC1)c1ccc(-c2cc(-c3cn[nH]c3-c3ccccn3)ccn2)cc1	–	4.44% (inactive)
CCN1CCC[C@H]1CNC(=O)c1cc(S(N)(=O)=O)ccc1OC	inactive	–
COc1ccc(C2CC(c3ccccc3)=NN2c2ccc(S(N)(=O)=O)cc2)cc1 (centres undefined)	–	2.17% (inactive)
Clc1ccc(Cn2c(CN3CCCC3)nc3ccccc32)cc1	inactive	–
O=C(O)Cc1cccc2ccccc12	inactive	–
C[C@@H](O)[C@H]1C(=O)N2C(C(=O)O)=C(S[C@@H]3CN[C@H](C(=O)N(C)C)C3)[C@H](C)[C@H]12	inactive	–
CC(=O)Oc1cc2c(s1)CCN(C(C(=O)C1CC1)c1ccccc1F)C2 (centres undefined)	–	-6.26% (inactive)
CC(=O)CCCCn1c(=O)c2c(ncn2C)n(C)c1=O	inactive	–
O=C(CCN1CCN(C(=O)OCc2cc(Cl)cc(Cl)c2)CC1)c1ccc2[nH]c(=O)oc2c1	–	4.27% (inactive)
O=C(O)CCc1nc(-c2ccccc2)c(-c2ccccc2)o1	inactive	–
CNC(=O)c1ccc2cc(C3(O)CCn4cncc43)ccc2c1 (centres undefined)	–	-2.12% (inactive)
COc1ccccc1N1CCN(CCCNc2cc(=O)n(C)c(=O)n2C)CC1	inactive	–
CS(=O)c1ccc(-c2nc(-c3ccc(F)cc3)c(-c3ccncc3)[nH]2)cc1 (centres undefined)	–	7.08% (inactive)
CC[C@]1(O)C[C@@H]2CN(CCc3c([nH]c4ccccc34)[C@@](C(=O)OC)(c3cc4c(cc3OC)N(C)[C@H]3[C@@](O)(C(=O)OC)[C@H](OC(C)=O)[C@]5(CC)C=CCN6CC[C@]43[C@@H]65)C2)C1	1.58 µM (active)	–

Compound	Potency	activity change, negative = cytotoxicity
COc1ccc2cc(-c3nc(-c4ccc(S(C)=O)cc4)[nH]c3-c3ccncc3)ccc2c1 (centres undefined)	–	-2.57% (inactive)
CCN(CC)CCNC(=O)c1ccc(N)cc1	inactive	–
CC(C)(C)c1cc(C(=O)O)c(NC(=O)Nc2ccc3[nH]ncc3c2)s1	–	2.41% (inactive)
COc1ccc2c(Oc3ccc(NC(=O)c4c(C)n(CC(C)(C)O)n(-c5ccccc5)c4=O)nc3)ccnc2c1	–	0.594% (inactive)
CCOc1ccc(Nc2nc(-c3c(C)nc4ccccn34)cs2)cc1	0.355 µM (active)	–
O=C(O)c1ccccc1C(=O)Nc1ccc(-c2ccccc2)cc1	–	-22.6% (inactive)
CN(C)CCC(c1ccccc1)c1ccccn1 (centres undefined)	inactive	–
COC(=O)[C@@H]1[C@H]2C[C@H]3c4[nH]c5ccccc5c4CCN3C[C@@H]2CC[C@@H]1O	inactive	–
O=C(Nc1ccccc1-c1cn2c(CN3CCNCC3)csc2n1)c1cnc2ccccc2n1	–	-7.99% (inactive)
Cc1ccccc1C(C(=O)NC1CCCCC1)N(C(=O)Cn1ccnc1C)c1cccc(F)c1 (centres undefined)	–	1.1% (inactive)
Cc1c(NC(=O)c2ccc(C(C)(C)C)cc2)cccc1-c1cn(C)c(=O)c(Nc2ccc(C(=O)N3CCOCC3)cc2)n1	–	-5.27% [at 38.5 µM] (inactive)
CCOC(=O)C1=C(N)Oc2ccc(Br)cc2C1C(C#N)C(=O)OCC (centres undefined)	inactive	–
Cc1ccc(Nc2cc(-c3cccc(N4C(=O)c5ccccc5C4=O)c3)ncn2)cc1NS(C)(=O)=O	–	-10.6% (inactive)
CC(C)[C@H](CO)Nc1nc(Nc2ccc(C(=O)O)c(Cl)c2)c2ncn(C(C)C)c2n1	–	6.16% [at 25.3 µM] (inactive)
CCCNC(=O)NS(=O)(=O)c1ccc(Cl)cc1	inactive	–
COc1cc2ncnc(-n3nc(-c4ccccn4)nc3N)c2cc1OC	–	2.61% [at 25.3 µM] (inactive)

Reference: PubChem BioAssay (NCATS)
